# High-throughput results deposited in PubChem BioAssay by National Center for Advancing Translational Sciences (NCATS).
# In the library only some 3.2% were active in any assay of this set; here they are far more common.
# Tau FP inhib: qHTS for Inhibitors of Tau Fibril Formation, Fluorescence Polarization; K18 P301L tau heparin fibrillization, Alexa594 FP, 6 h; Microtubule-associated protein tau (Homo sapiens), P10636; 280,000 compounds, 0.39% hits; Potency, µM (highest dose often 57.7 µM), for the others: at the highest dose activity, negative = inhibition, actives largely listed as inhibitors; also: nearly all actives have a fitted effect of over 55% in size
# Target sequence (P10636 561-689 P618L limits assumed): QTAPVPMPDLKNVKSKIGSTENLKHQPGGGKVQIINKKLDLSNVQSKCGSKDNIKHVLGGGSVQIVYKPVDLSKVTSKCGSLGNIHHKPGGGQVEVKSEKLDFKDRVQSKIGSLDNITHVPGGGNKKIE
#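 Read-out: fluorescence polarization of Alexa 594-labeled tau (0.24 uM), 555 nm excitation, 632 nm emission. Mixtures held 15 uM unlabeled K18 P301L, compound and 20 uM heparin, pH 7 acetate buffer, incubated 6 hr at 37 C.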
# Tau fibril ThT: qHTS for Inhibitors of Tau Fibril Formation, Thioflavin T Binding | Microtubule-associated protein tau (Homo sapiens), P10636 | recombinant tau K18 P301L, heparin-induced fibrillization, ThT fluorescence | Potency, µM (series often up to 57.4 µM), without a hit: at the top dose activity, negative = inhibition, actives largely listed as inhibitors | 270,000 compounds, 2.1% hits | AID 1460, 2008; also: nearly all actives have a fitted effect of over 55% in size
#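 Fibril formation assay: tau K18 P301L at 15 uM with trace Alexa 594 label, heparin inducer 20 uM, pH 7 sodium acetate buffer, 37 C for 6 hr; endpoint ThT signal.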
# GoLoco inh red: qHTS Assay for Inhibitors of RGS12 GoLoco Motif Activity (Red Fluorophore); Guanine nucleotide-binding protein G(i) subunit alpha-1 (Homo sapiens), P63096; Gai1:RGS12 GoLoco peptide FP, rhodamine, 10 min; Potency, µM (top dose mostly 61.6 µM), without a hit: at the highest dose activity, negative = inhibition, most hits filed as inhibitors; 230,000 compounds, 0.44% hits; AID 880, 2007; active = well fitted inhibition curve with a large enough effect, not every such curve was filed as active; inactive = no such curve, though single readings can be large or run the other way; also: nearly all actives have a fitted effect of over 30% in size
# TR SRC2 fluor cs: Total Fluorescence Counterscreen for Inhibitors of the Interaction of Thyroid Hormone Receptor and Steroid Receptor Coregulator 2 | Potency, µM (series often up to 106 µM), without a hit: top-dose fluorescence change, negative = quenching | 280,000 compounds, 0.29% hits | AID 1479, 2009 | TRb/SRC2 Texas Red total fluorescence interference; active = well fitted curve in either direction with a large enough effect; inconclusive = small, poorly fitted or top-dose-only effect
#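 Human TRb ligand-binding domain at 0.6 uM with 20 nM Texas Red SRC2 peptide in Tris buffer containing 1 uM T3 and 5% DMSO, incubated with compound 5 h at ambient temperature. Total fluorescence (555/632 nm) calculated as parallel + 2 × perpendicular.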
# Tau fluor cs: Counterscreen qHTS for Inhibitors of Tau Fibril Formation, Fluorescence Polarization; tau K18 P301L (four-repeat tau fragment) Alexa594 fluorescence, heparin fibrillization; Potency, µM (top dose mostly 57.7 µM), inactives show at the top dose activity change, negative = decrease; 280,000 compounds, 0.93% hits; AID 1463, 2008; also: nearly all actives have a fitted effect of over 55% in size
#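 Human K18 P301L tau (15 uM unlabeled plus 0.24 uM Alexa 594-labeled, final) in 100 mM sodium acetate pH 7 was mixed with compound and 20 uM heparin and incubated 6 hr at 37 C.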
# TRb SRC2 PPI: qHTS for Inhibitors of the Interaction of Thyroid Hormone Receptor and Steroid Receptor Coregulator 2 | TRbeta-SRC2 peptide binding, fluorescence polarization; receptor liganded with 1 µM T3 | 280,000 compounds, 0.065% hits | AID 1469, 2008 | Potency, µM (titrated, usually from 106 µM), for inactives: at the highest dose activity change, negative = inhibition, hits mostly inhibitors | Thyroid hormone receptor beta (Homo sapiens), P10828;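 also: plate controls were bound peptide for no effect and peptide without receptor for full effect; nearly all actives have a fitted effect of over 50% in size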
# Target sequence (P10828 whole entry, looked up): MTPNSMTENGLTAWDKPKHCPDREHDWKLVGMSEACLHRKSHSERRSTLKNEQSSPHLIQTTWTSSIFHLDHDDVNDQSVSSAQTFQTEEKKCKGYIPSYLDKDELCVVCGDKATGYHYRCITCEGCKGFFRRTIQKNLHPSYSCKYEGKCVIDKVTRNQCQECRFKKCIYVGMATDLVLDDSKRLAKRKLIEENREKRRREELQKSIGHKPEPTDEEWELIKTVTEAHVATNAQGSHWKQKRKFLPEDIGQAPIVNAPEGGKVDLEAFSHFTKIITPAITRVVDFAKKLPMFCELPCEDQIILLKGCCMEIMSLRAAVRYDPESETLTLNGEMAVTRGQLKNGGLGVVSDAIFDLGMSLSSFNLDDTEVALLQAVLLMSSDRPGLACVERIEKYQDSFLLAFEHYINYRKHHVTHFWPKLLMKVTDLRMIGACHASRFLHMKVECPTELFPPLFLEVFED
#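 Fluorescence polarization of 20 nM Texas Red SRC2 peptide with 0.6 uM human TRb ligand-binding domain, in Tris buffer with 1uM T3 and 5% DMSO. Incubated 5 hr ambient; normalized to unbound and bound controls.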
# The depositor's hits bear a star; ? = inconclusive; nt = not tested or not shown; [ ] = dose if it differs, or a comment. Unless noted, calls follow the shape of the dose curve; as a rule, active = well fitted curve in the direction sought with a large enough effect; inconclusive = small, poorly fitted or top-dose-only effect, or another doubt; inactive = no such curve, though single readings can be large; an effect the other way counts as inactive or inconclusive. Unless noted, % is scaled to controls: 0 for no effect and ±100 for the full control effect; potency is read from the fitted curve at half-maximal effect.
SMILES,Tau FP inhib,Tau fibril ThT,GoLoco inh red,TR SRC2 fluor cs,Tau fluor cs,TRb SRC2 PPI
CCN(CC)c1ccc(NC(=O)c2sc3ccccc3c2Cl)cc1,2%,0.89µM*,nt,-4%,?,0%
COc1ccccc1/C=C/c1nc(C#N)c(NC2CCCCC2)o1,13%,?,nt,-7%,?,-6%
COc1cc2c(C#N)c(N3CCc4ccccc4C3)nc(N)c2c(N)n1,1%,?,19%,-1%,14µM*[quencher],-3%
Oc1ccc(Nc2nc(-c3ccc(Cl)cc3)nc3ccccc23)cc1,?,13µM*,nt,-7%,4µM*[quencher],1%
Fc1ccc(Nc2nc(-c3ccncc3)cs2)cc1,6%,?,-4%,-5%,-19%,7%
CC(C)CC(=O)Nc1ccc2nc(SCC(=O)N3CCOCC3)sc2c1,-3%,2%,nt,1259µM*[quencher],-7%,-14%
O=[N+]([O-])c1ccccc1N/N=C/c1c[nH]c2ccccc12,-15%,3.2µM*,6%,-8%,3.5µM*[quencher],3%
Cn1c(=O)[nH]c(=O)c2c1nc(CN1CCN(c3ccccc3)CC1)n2Cc1c(F)cccc1Cl,-3%,5%,nt,0%,6%,-1%
N#Cc1cccc(NC(=O)Cn2c3[n+](c4ccc(C(F)(F)F)cc42)CCCCC3)c1,4%,10%,14µM*,-1%,5%,-1%
c1cc2c(cc1Nc1nc(-c3ccc4c(c3)OCO4)cs1)OCCO2,7%,3.2µM*,13%,3%,8.9µM*[quencher],10%
c1ccc(-c2ccc(-c3ccccc3)cc2)cc1,nt,nt,nt,1%[201 µM],nt,5%[201 µM]
Cc1cc(=O)n(Cc2ccc(Br)cc2F)c2c1c(C)nn2-c1ccccc1,-9%,8%,nt,4%,6%,5%
Cc1ccc(S(=O)(=O)C(I)I)cc1,nt,nt,nt,-10%[201 µM],nt,-3%[201 µM]
Cn1c(=O)c2c(nc(N3CCOCC3)n2Cc2ccccc2F)n(C)c1=O,-4%,-8%,nt,-1%,-18%,4%
COc1cc2c(cc1OC)C(CCN)=NCC2,nt,nt,-4%[14.2 µM],nt,nt,nt
C[n+]1cnn2c1SCC1(COC1)C2,9%,-13%,10µM*,-3%,6%,-16%
COc1ccc(Nc2nc(OC)nc(N3CCOCC3)n2)cc1,-6%,-17%,12%,-2%,-17%,3%
Cc1ccc([C@@H]2C3COCC=C3C(C#N)=C(N)C2(C#N)C#N)o1 (some centres not stated),?,25µM*,-24%,19%,-16%,-29%
CCCC(O)c1nc2ccccc2n1Cc1ccccc1OC (configuration not stated),1%,10%,nt,-2%,3%,2%
COC(=O)C/C=C\[C@@H](C)[C@@H](/C=N\O[C@@H](C)c1cc(-c2c(C)cc(C)cc2C)no1)NS(=O)(=O)c1ccc(C)cc1,-10%[11.6 µM],-8%[11.5 µM],nt,-1%[11.2 µM],-15%[11.6 µM],1%[11.2 µM]
COc1ccc(/C(C)=N/Nc2nc3ccccc3nc2C)cc1OC,?,13µM*,6%,-5%,?,9%
CCCCCC(N)=O,nt,nt,-9%,-2%,nt,4%
O=C(Cc1nc2ccccc2[nH]1)c1ccc([N+](=O)[O-])cc1,?,16µM*,-3%,-2%,?,-1%
COc1ccc(Nc2nc3ccccc3s2)cc1,4%,13%,7%,-11%,14%,-7%
O=c1c(O)c(-c2ccc(O)cc2)oc2ccc(O)cc12,-12%,?,6%,-8%,-22%,6%
SMILES,Tau FP inhib,Tau fibril ThT,GoLoco inh red,TR SRC2 fluor cs,Tau fluor cs,TRb SRC2 PPI
O=C(Nc1ccc2c(c1)OCO2)c1ccc(N2CCCC2)c([N+](=O)[O-])c1,17%,13µM*,7%,-4%,?,-6%
COc1ccc(N=C2NC(=O)/C(=C\c3ccco3)S2)cc1,-6%,10µM*,10%,-28%,?,4%
COc1ccc(/C=N/NC(=O)c2cccc([N+](=O)[O-])c2)cc1OS(=O)(=O)c1ccc(C)cc1,-6%,-5%,9%,2%,?,-3%
Cc1ccc(C)c(/C=C/C(=O)c2ccccc(=O)c2O)c1,?,22µM*,14%,-1%,?,-3%
CC(=O)Nc1ccc(C2=NNC(=Nc3ccc(S(=O)(=O)N4CCOCC4)cc3)SC2)cc1,?,4.5µM*,14%,-8%,16µM*[quencher],-6%
CCOC(=O)N1CCC(N2Cc3cccc(C(=O)Nc4cccc(F)c4)c3C2=O)CC1,?,?,11%,-1%,4µM*[quencher],7%
COc1ccc2[nH]cc(CCNc3nc(-c4ccc(C(=O)N(C)C)cc4)nc4ccccc34)c2c1,3%,?,-17%,-10%,16µM*[quencher],4%
COc1ccc(Nc2cc(C(=O)NC3CCC(C)CC3)c3ccccc3n2)cc1OC (configuration not stated),3%,-15%,nt,0%,?,4%
CCCN1C(=O)/C(=C\C=C2/Sc3ccccc3N2CC)SC1=S,-4%,?,316%,?,17%,?
COc1ccc(C(=O)C2CCCN(C(=O)CCc3scnc3C)C2)c(C)c1 (configuration not stated),-49%,28µM*,3%,-5%,-30%,?
CCOC(=O)c1ccc(Cl)c(NC(=O)c2ccc(-c3ccccc3)cc2)c1,-4%,4%,7%,-3%,4%,-5%
